# Results reported in PubChem BioAssay (NCATS).
# Results filed as inconclusive are left out. Values without a mark were called inactive. The source made the active and inactive calls. The call rests on the fitted dose curve; in most records, active means well fitted inhibition curve with a large enough effect; inconclusive means small, poorly fitted or top-dose-only effect; inactive means flat fitted curve, though single readings scatter.
# Target: Dual specificity protein kinase CLK4 (Homo sapiens) (UniProt Q9HAZ1)
# Sequence (Q9HAZ1 whole entry, looked up): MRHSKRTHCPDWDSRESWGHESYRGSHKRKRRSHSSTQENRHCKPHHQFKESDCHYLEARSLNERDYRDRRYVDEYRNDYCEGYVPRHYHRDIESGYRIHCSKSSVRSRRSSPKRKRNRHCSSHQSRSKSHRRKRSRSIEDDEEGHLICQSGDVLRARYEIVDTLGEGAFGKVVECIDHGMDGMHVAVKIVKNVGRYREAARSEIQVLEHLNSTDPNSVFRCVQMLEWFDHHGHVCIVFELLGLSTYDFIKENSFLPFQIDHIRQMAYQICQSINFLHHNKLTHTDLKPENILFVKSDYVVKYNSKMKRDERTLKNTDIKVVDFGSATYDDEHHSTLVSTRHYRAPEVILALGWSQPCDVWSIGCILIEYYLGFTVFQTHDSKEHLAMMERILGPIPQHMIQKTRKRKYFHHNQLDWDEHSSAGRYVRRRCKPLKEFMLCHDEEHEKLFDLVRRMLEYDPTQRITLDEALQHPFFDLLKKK
# Experiment: qHTS Assay for Inhibitors of CDC-like Kinase 4 (ADP-FP Assay) (AID 1795); further: nearly all actives have a fitted effect of over 60% in size;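 on activity change, negative = inhibition: recombinant human CLK4 phosphorylating RS repeat peptide at 1 µM ATP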
# Conditions: Transcreener ADP fluorescence polarization; series mostly up to 50 µM; activity change, negative = inhibition: at the top concentration
# Procedure: NIH Molecular Libraries Probe Production Centers Network [MLPCN] NIH Chemical Genomics Center [NCGC] MLPCN Grant: 1R03MH084827-01 Assay Submitter (PI): Tom Misteli NCGC Assay Overview: Clk4 (Invitrogen cat # PV3839) was assayed using ATP and the RS repeat peptide (AnaSpec cat # 61722) as substrates using Transcreener (trade mark), a competitive fluorescence polarization (FP) assay. For the present assay, we used the Orange TranscreenerTM ADP2 (BellBrooks Labs, Madison, Wis) detection system to monitor ADP production in the kinase reaction. […] This allows the ADP tracer to freely rotate leading to a decrease in the observed FP value. The amount of ADP produced can then be calculated using a calibration curve. The positive control for the assay was TG003 (Sigma-Aldrich, cat # 300801-52-9) which is a Clk4 inhibitor [2].
# NCGC Assay Protocol Summary: Two uL/well of substrate-buffer solution (100 uM RS peptide, 1 uM ATP, 25 mM Tris pH7.5, 10 mM MgCl2, 0.5 mM EGTA, 2.5 mM DTT, 0.01% Triton X-100 final concentration) was dispensed into 1,536-well assay plates (Greiner, solid black medium-binding plates) with Aurora Discovery BioRAPTR Flying Reagent Dispenser (FRD; Beckton-Dickenson). Using a Kalypsys pin tool equipped with a 1,536-pin tool, 23 nL of compound solution was transferred to the assay plate. Two uL/well Clk4-buffer solution (6.25 nM Clk4, 25 mM Tris pH 7.5, 10 mM MgCl2, 0.5 mM EGTA, 2.5 mM DTT, 0.01% Triton X-100, final concentration) was then added using the FRD yielding a total kinase reaction volume of 4 uL/ well. Then 4 uL/well of detection mixture (4 nM orange fluorescent tracer, 1 ug/mL ADP antibody, final concentration) was then added after an hour and the polarization signal was measured using the EnVision plate reader (PerkinElmer, Waltham, MA) after 30 min of room temperature incubation using the following filters and program settings: BODIPY TMR FP dual Enh mirror (barcode 682); BODIPY-TMR 531 (barcode 105) excitation; BODIPY-TMR FP P/S polarized 595 nm filters (barcodes 210 and 211, respectively); 100% light; 150 flashes; 1.35 G-factor; Detector gains were 685 for the 1st detector; 630 for the 2nd detector.
# On the % scale 0 is the no-effect control and ±100 the full control effect; potency means the concentration at half of the fitted maximal effect.
Structure (SMILES),Potency,"activity change, negative = inhibition [%]"
COc1ccc2[nH]cc(CCNc3ncncc3-c3cccc(NS(C)(=O)=O)c3)c2c1,10000 nM (active),
CN(C)C(=O)c1ccc(-c2cncnc2-n2ccnc2)cc1,,-3.27
COc1ccccc1CNc1ccnc(-c2ccccc2Cl)n1,,7.35
COc1cccc(Nc2ncc3ncc(=O)n(Cc4cccs4)c3n2)c1,501 nM (active),
COc1ccccc1CNc1nc(-c2ccc3c(c2)OCO3)nc2ccccc12,,-4.07
CN(C)c1ncc2nc(-c3cccs3)c(=O)n(C)c2n1,,7.74
CCNc1ncc2nc(-c3ccc(F)cc3)c(=O)n(Cc3ccc(F)cc3)c2n1,,8.37
FC(F)(F)c1ccccc1-c1cncnc1NCc1cccs1,,3.22
COc1ccc(-n2c(=O)c(-c3cc(F)cc(F)c3)nc3cnc(N4CCOCC4)nc32)cc1,,9.34
CN(C)c1ncc2nc(-c3cccs3)c(=O)n(CCc3ccccc3)c2n1,,12.6
COc1ccccc1CNc1ncnc2ccc(-c3ccccc3OC)cc12,1580 nM (active),
COc1ncc2nc(-c3cccs3)c(=O)n(Cc3ccc(F)cc3)c2n1,,9.04
CN(C)C(=O)c1ccc(-c2cc(N(C)Cc3ccco3)ncn2)cc1,,-3.14
Cc1cnc(CNc2ncnc3ccc(-c4ccc5c(c4)OCO5)cc23)cn1,224 nM (active),
Fc1ccc(Nc2ccnc(-c3ccc4c(c3)OCO4)n2)cc1,,-28.6
COCCn1c(=O)c(-c2ccccc2)nc2cncnc21,,3.6
COc1cccc(-c2ccc3ncnc(N4CCOCC4)c3c2)c1,1120 nM (active),
Cc1cnc(CNc2ncnc3ccc(-c4ccc(C(=O)N(C)C)cc4)cc23)cn1,,0
CN(C)c1ncc2nc(-c3ccc(F)cc3)c(=O)n(CCc3ccccc3)c2n1,,10.3
CCNc1ncc2nc(-c3ccc(Cl)cc3)c(=O)n(Cc3cccc(OC)c3)c2n1,,4.59

Structure (SMILES),Potency,"activity change, negative = inhibition [%]"
COc1cccc(-c2cc(NCc3ccc(OC)cc3OC)ncn2)c1,,-9.97
COc1ccc(CNc2ncncc2-c2cccc(NS(C)(=O)=O)c2)c(OC)c1,,-4.98
COCCn1c(=O)c(-c2cccc(Cl)c2)nc2cncnc21,,4.21
CN(C)C(=O)c1ccc(-c2ccc3ncnc(Nc4ccccc4)c3c2)cc1,,-16.3
COc1cccc(Cn2c(=O)c(-c3cccs3)nc3cnc(OCc4ccccc4)nc32)c1,,4.75
CN1CCN(c2ncc3nc(-c4cccc(C#N)c4)c(=O)n(C)c3n2)CC1,,-9.42
N#CCCn1c(=O)c(-c2cc(F)cc(F)c2)nc2cnc(Oc3ccccc3)nc21,,3.67
CCNc1ncc2nc(-c3cccs3)c(=O)n(Cc3cccs3)c2n1,,2.55
COCCNc1ccnc(-c2ccccc2C)n1,,-15.4
COCCn1c(=O)c(-c2cccs2)nc2cncnc21,,-4.82
CCNc1ncc2nc(-c3cn(C)c4ccccc34)c(=O)n(Cc3cccs3)c2n1,,5.1
O=c1c(-c2ccc(F)cc2)nc2cncnc2n1Cc1ccc(F)cc1,,10
CCNc1ncc2nc(-c3ccc(F)cc3)c(=O)n(-c3ccccc3)c2n1,,2.87
c1cncc(CNc2ccnc(-c3cccnc3)n2)c1,,-16.3
COc1cccc(-c2ccc3ncnc(NCCN4CCOCC4)c3c2)c1,631 nM (active),
CN(C)C(=O)c1ccc(-c2ccc3ncnc(NCCN4CCOCC4)c3c2)cc1,,-9.65
Cn1cc(-c2nc3cnc(Oc4cccc(Cl)c4)nc3n(C3CC3)c2=O)c2ccccc21,,8.42
COc1cccc(Nc2ncc3nc(-c4ccccc4)c(=O)n(C)c3n2)c1,,-1.45
Cc1noc(C)c1-c1ccc2ncnc(N3CCOCC3)c2c1,8910 nM (active),
COc1ccc(CNc2nc(-c3ccc(N(C)C)cc3)nc3ccccc23)c(OC)c1,,12.4
